# Data reported in PubChem BioAssay AID686979 (National Center for Advancing Translational Sciences (NCATS), 2013).
# Screen size: about 420,000 compounds; about 50,000 (12%) were called active. Roughly 26% stayed inconclusive and do not appear here. This excerpt belongs to a sample that is enriched for actives. A number with no mark means an inactive call. The call rests on the fitted dose curve; in most records, active means well fitted inhibition curve with a large enough effect; inconclusive means small, poorly fitted or top-dose-only effect; inactive means flat fitted curve, though single readings scatter.
# Assay: qHTS for Inhibitors of human tyrosyl-DNA phosphodiesterase 1 (TDP1): qHTS in cells in presence of CPT; further: nearly all actives have a fitted effect of over 55% in size
# Conditions: chicken DT40 Tdp1-/-;hTDP1 cells + 20 nM CPT, ATP luminescence, 48 h; series mostly up to 46.2 µM; activity change, negative = growth inhibition: at the top concentration
# Text: Human tyrosyl-DNA phosphodiesterase 1 (TDP1) is a novel repair gene, and we propose to use it as a new target for anticancer drug development. TDP1 is not an essential protein, but under treatment with topoisomerase I poison (camptothecin: CPT), TDP1 works as a critical factor for cell survival. To directly identify novel TDP1 inhibitors active in a cellular environment, we have knocked-out the Tdp1 gene in chicken DT40 cells (Tdp1-/-) and generated a complemented counterpart cells that contains a stable transfection of the human TDP1 gene (Tdp1-/-;hTDP1 cells). For the primary screen, Tdp1-/-;hTDP1 cells will be exposed to small molecules in the presence or absence of CPT, and their growth kinetics will be evaluated after 48 hours by measuring ATP activity. […] The hit compounds will then be evaluated in the presence or absence of CPT using Tdp1-/- cells. […] In tertiary assays, biochemical gel-based assays will be used to assess whether the hit compounds specifically target TDP1. To this end, we have screened this cell line against the MLSMR in two primary screens. In one screen we add CPT and in the other we screen in the absence of CPT; this AID represents the screen where CPT was present. NIH Chemical Genomics Center [NCGC] NIH Molecular Libraries Probe Centers Network [MLPCN] MLPCN Grant: MH095538 Assay Submitter (PI): Yves Pommier, NCI
# DT40-hTDP1 cells with 20 nM Camptothecin (add 20 microL of 1 mM CPT stock in 1 L of cell culture medium) were dispensed at 400 cells/5microL/well in tissue culture treated 1536-well white wall/solid bottom assay plates (Greiner Bio-One North America, NC, U.S.A.) using a Multidrop Combi 8 channel dispenser (Thermo Fisher, Waltham, MA, USA). 23 nL compounds and controls were transferred using the pin tool (Kalypsys, San Diego, CA, USA) to the assay plates. The assay plates were then incubated at 37 masculineC for a minimum 48 hr. Three microL of Cell Titer Glo solution was added to the plates and incubated at RT in dark for 30 min. Luminescence was read using ViewLux (Perkin Elmer) with 1 sec exposure slow speed, high gain and 2x binning.
# On the % scale 0 is the no-effect control and ±100 the full control effect; potency means the concentration at half of the fitted maximal effect.
SMILES,"activity change, negative = growth inhibition",Potency
CC(=O)Nc1ccc(S(=O)(=O)N(C)c2nc3ccccc3nc2Cl)cc1,-28.2% (inactive),
COc1cccc(OCCn2c(-c3ccc(Br)cc3)nc3ccccc3c2=O)c1,-9.2% (inactive),
CC(=O)c1ccccc1NC(=O)C1CC(=O)N(c2ccc3c(c2)OCCO3)C1 (stereo not given),0.743% (inactive),
O=S(=O)(c1cccs1)N1CCN(Cc2ccccc2)CC1,-12.6% (inactive),
CC(C(=O)NCCc1ccc(S(N)(=O)=O)cc1)N1C(=O)CC(C)(C)Sc2ccccc21 (stereo not given),19.7% (inactive),
CCCCNC(=O)OCCSCCS(=O)(=O)c1ccc(Cl)cc1,0.699% (inactive),
Cn1cnc([N+](=O)[O-])c1Sc1n[nH]c(N)n1,-7.25% (inactive),
O=C(Nc1nccs1)C1CCCN1S(=O)(=O)c1cccc2cccnc12 (stereo not given),-29.8% (inactive),
CCC1([N+](=O)[O-])COC(c2ccc(C)cc2)OC1 (stereo not given),-10.3% (inactive),
CCn1c(CNC(=O)c2ccccc2)nnc1SCC(=O)N1CCN(c2ccccc2)CC1,-0.967% (inactive),
Cc1cc(C)nc(Nc2cc([N+](=O)[O-])ccc2C)n1,8.55% (inactive),
O=C(CCCn1c(=O)c2sccc2n(CC(=O)NCC2CCCO2)c1=O)NCc1ccco1 (stereo not given),2.51% (inactive),
Cc1ccc(S(=O)(=O)N(Cc2cccc([N+](=O)[O-])c2)C(=O)N2CCN(C)CC2)cc1,-7.27% (inactive),
COc1cccc(NC(=O)COc2cc(C)cc3oc(=O)cc(C)c23)c1,-0.0121% (inactive),
Brc1ccc(CN2CC[C@H]3C=CCc4cccc(c43)C2)cc1,,14.1 µM (active)
O=C(Nc1ccc(-c2nc3cc(NC(=O)c4ccccc4Cl)ccc3o2)cc1)c1ccccc1Cl,,7.31 µM (active)
CC1(C(=O)NCc2ccccc2)CSCC(=O)N1CCCn1ccnc1 (stereo not given),15.7% (inactive),
O=C(c1ccc2c(c1)C(=O)N(c1ccc(Cl)cc1)C2=O)N1CCN(c2ccccn2)CC1,-5.02% (inactive),
CN1CCCCCC1C(=O)NCCN1Cc2ccccc2OC(c2ccsc2)C1 (stereo not given),11.9% [at 9.04 µM],
CN(C)C(=O)c1ccc2c(c1)C1C3CCC(C3)C1C(c1ccccc1)N2 (stereo not given),,16.4 µM (active)
CC(=O)N/N=C/c1cc2c(cc1[N+](=O)[O-])OCO2,17.1% (inactive),
O=C(c1ccccc1F)N(Cc1ccccc1)Cc1ccccc1,,8.2 µM (active)
COc1ccccc1-n1c(-c2cc(-c3ccco3)[nH]n2)n[nH]c1=S,-13% (inactive),
COc1ccc(Cl)cc1C=CC=Nc1ccc(S(N)(=O)=O)cc1,,18.4 µM (active)
CC(Oc1ccccc1)C(=O)N[C@@H]1C(=O)N2[C@@H]1SC(C)(C)[C@@H]2C(=O)O (stereo not given in full),6.19% [at 21.1 µM],

SMILES,"activity change, negative = growth inhibition",Potency
COc1cccc(-c2nc3cc(C)ccc3o2)c1,-20.2% (inactive),
C=CCNCCCCOc1ccccc1,-25.9% (inactive),
COC(=O)CNS(=O)(=O)c1ccc(Cc2ccc(S(=O)(=O)NCC(=O)OC)cc2)cc1,-25.3% (inactive),
COc1ccc(C(C#N)Nc2ccc(C)cc2)cc1 (stereo not given),-0.292% (inactive),
COCCn1cnnc1SCC(=O)Nc1cccc(S(=O)(=O)N2CCCCC2)c1,-15.9% (inactive),
C/C(=N\NC(=O)Cc1ccccc1[N+](=O)[O-])c1cccnc1,-2.49% (inactive),
O=C1NC[C@@H](CCCCN2CCN(CCc3ccc(O)cc3)C(=O)C2=O)N(CC2CCCCC2)C1=O,1.35% (inactive),
CCOC(=O)[C@]12CCC=C1N(Cc1ccco1)C(=O)[C@H](CC(=O)N1CCSCC1)C2,-27.5% (inactive),
Nc1ccc(/C=C/c2ccnc3ccccc23)c([N+](=O)[O-])c1,,11.2 µM (active)
Cc1cc(NS(=O)(=O)c2ccc(NC(=O)c3ccccc3C)cc2)nc(C)n1,-10.1% (inactive),
Cn1cc(CCC(=O)NC2CC2)c2ccccc21,-1.11% (inactive),
O=C(CN1C(=O)C2C3CCC(C3)C2C1=O)Oc1ccc2ccccc2c1 (stereo not given),1.24% (inactive),
Cc1ccccc1OCCSc1nc2ccc(NC(=O)c3ccco3)cc2s1,,20.6 µM (active)
O=C(NN=Cc1ccccc1O)NN=Cc1ccccc1O,,4.11 µM (active)
CCN(CC)c1ccc(C(=O)Nn2c(C)nc3ccccc3c2=O)cc1,-17.4% (inactive),
COc1ccccc1CNC(=O)Cn1cc2c(n1)CCCC2,5.72% (inactive),
CCc1cccc(C)c1NS(=O)(=O)c1cc(Br)cnc1N,10.5% (inactive),
NS(=O)(=O)c1ccc(NC(=O)C(=O)Nc2ccc3nc4n(c(=O)c3c2)CCCCC4)cc1,14.5% (inactive),
COCCCN(C(=O)CSCc1ccc(C)cc1)c1c(N)n(Cc2ccccc2)c(=O)[nH]c1=O,-1.77% (inactive),
O=C(O)c1ccc(OCC2CCCO2)cc1 (stereo not given),-2.84% (inactive),
COc1ccc(C(=O)COC(=O)Cn2cnc3c2c(=O)n(C)c(=O)n3C)c(OC)c1,11.2% (inactive),
Cc1cccn2c(=O)c3cc(C#N)c(=NC(=O)c4cccnc4)n(CC4CCCO4)c3nc12 (stereo not given),-2.32% (inactive),
CCc1ccc(C(=O)OCC(=O)Nc2cccc(S(=O)(=O)NC3=NCCCCC3)c2)cc1,8.22% (inactive),
Cc1cccc(N2CCN(C(c3ccc(N(C)C)cc3)c3nnnn3C(C)(C)C)CC2)c1C (stereo not given),-11.5% (inactive),
O=C(NNS(=O)(=O)c1ccc(F)cc1)c1ccc([N+](=O)[O-])cc1Cl,-27.5% (inactive),
